According to PubChem BioAssay AID504848 (National Center for Advancing Translational Sciences (NCATS), 2011):
In all, about 2,300 compounds went through this assay and about 1,400 (61%) were called active. Roughly 29% stayed inconclusive and do not appear here. The call rests on the fitted dose curve; in most records, active means well fitted inhibition curve with a large enough effect; inconclusive means small, poorly fitted or top-dose-only effect, or effect the other way; inactive means no such curve, though single readings can be large or run the other way. So high a share suggests a set chosen from earlier hits. The list shows a part of the results.

Assay: Confirmation screen for delayed death inhibitors of the malarial parasite plastid, 96 hour incubation; further: nearly all actives have a fitted effect of over 60% in size
Details: P. falciparum luciferase growth in erythrocytes; series mostly up to 28.7 µM
How it was run: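 Two-generation (96 h, 37 C) exposure of P. falciparum carrying an integrated firefly luciferase reporter in erythrocytes, 0.1% parasitemia and 2% hematocrit final, Albumax-supplemented RPMI. Luminescence decrease measures growth inhibition.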
Potency means the concentration at half of the fitted maximal effect.

Row | Structure (SMILES) | Potency
1 | COc1ccccc1/C=C/C(=O)c1ccccc1 | 14.1 µM (active)
2 | O=C1/C(=C/c2ccc(Cl)cc2)SC(=S)N1CCC(=O)N1CCCCC1CCO (stereo unspecified) | 12.6 µM (active)
3 | Cc1cc(Sc2nnc(/N=C/N(C)C)s2)c2ccccc2n1 | 7.08 µM (active)
4 | Clc1ccc2nnnc(-c3ccccc3)c2c1 | 3.55 µM (active)
5 | CSc1cccc(CN2CCC(Oc3cccc(C(=O)N4CCCC4)c3)CC2)c1 | 12.6 µM (active)
6 | O=C(/C=C/Sc1ncn[nH]1)c1ccc(Cl)cc1 | 12.6 µM (active)
7 | O=C(c1cc(COc2cccc(C(F)(F)F)c2)on1)N1CCC(Oc2cccnc2)CC1 | 14.1 µM (active)
8 | CC1CCN(C(=O)Cn2cc(C(=O)c3ccco3)c3ccccc32)CC1 | 14.1 µM (active)
9 | COc1cc(/C=C(/C(=O)c2cccs2)c2nc3ccccc3[nH]2)ccc1O | 3.98 µM (active)
10 | Cn1c(CCN2CCCCC2)nc2cc(NS(=O)(=O)c3ccc(F)cc3)ccc21 | 12.6 µM (active)
11 | COc1cccc(S(=O)(=O)NCc2ccc(C(=O)NCc3ccccn3)cc2)c1 | inactive
12 | COc1ccc(-c2cc(C(=O)Nc3cc(C)n(Cc4ccc(Cl)cc4)n3)no2)cc1OC | 0.316 µM (active)
13 | O=C(NC1CCCN(Cc2ccc(Cl)cc2)C1)c1cnc2ccccn2c1=O (stereo unspecified) | 11.2 µM (active)
14 | COc1cc2c(cc1OC)CN(C(=O)c1cccc(S(=O)(=O)N3CCc4ccccc43)c1)CC2 | 11.2 µM (active)
15 | CCn1c(/C=C/N(C(C)=O)c2ccccc2)[n+](CC)c2ccc(Cl)cc21 | 1 µM (active)
16 | COc1ccc2c(c1OC)C(=O)N1N=C(c3ccccc3)CC21 (stereo unspecified) | 2.24 µM (active)
17 | COc1ccc(-c2c(-c3ccc(OC)c(C)c3O)n[nH]c2C)cc1 | 10 µM (active)
18 | O=C(CN1CCOCC1)NNc1c2ccccc2nc2ccccc12 | 12.6 µM (active)
19 | COc1ccc2c(c1OC)C(=O)OC2Nc1nc(-c2ccccc2)cs1 (stereo unspecified) | inactive
20 | Cc1nn(-c2ccccc2)c(N2CCCC2)c1/C=N/NC(=S)Nc1ccccc1F | 12.6 µM (active)
21 | Cc1ccc(-c2nn(-c3ccccc3)cc2CC(=S)N2CCOCC2)cc1 | 12.6 µM (active)
22 | NC1=NC[C@H](Cc2ccc(O)cc2)N1CCc1cccc(F)c1 | 3.16 µM (active)
23 | O=C(c1ccc(Br)cc1)C(CN1CCOCC1)c1ccccc1 (stereo unspecified) | 3.98 µM (active)
24 | CCOC(=O)C1CCCN(C(=O)c2cc3cc4ccc(OC)cc4nc3o2)C1 (stereo unspecified) | 7.94 µM (active)
25 | C[n+]1ccn(CC(=O)c2ccc(Cl)cc2)c1 | 14.1 µM (active)
26 | C/C(=N/OCO/N=C(\C)c1ccccc1)c1ccccc1 | inactive
